Bioassay records as filed in PubChem BioAssay.
PP5 primary = PP5 phosphatase inhibitors, primary screen, biochemical, fluorescence | purified PP5c, OMFP substrate fluorescence | inhibition, % at 6.7 µM | Serine/threonine-protein phosphatase 5 (Homo sapiens), P53041 | actives 0.18% (n = 320,000);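 active means inhibition above the campaign's mean inhibition across all tested compounds plus 3 SD, cut at about 9.5% in these data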;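 further: 0% = DMSO only and 100% = 100 µM cantharidin control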
CSC inhib = cancer stem cell viability inhibitors, primary screen, luminescence. actives 1.1% (n = 300,000). AID 2717, 2010. inhibition, % at 7.5 µM. cancer stem cell-like cells viability; in the data active means inhibition above about 75%; inconclusive means no clear call, values can overlap the other calls; tested in HMLE shEcad cells
Calb FLC = C. albicans growth inhibition with fluconazole, primary screen, CaCi-2 strain, Alamar Blue fluorescence; C. albicans CaCi-2 (fluconazole-resistant clinical isolate) + fluconazole, 48 h; actives 0.57% (n = 300,000); growth inhibition, % (no concentration beside the values);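 active means growth inhibition above about 58% in most replicates, limit read from the data, passing the limit was not always enough; inconclusive means exactly half the replicates above a set limit; inactive means most replicates below a set limit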;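 further: all wells also contain fluconazole at 8 µg/ml as a sub-toxic cotreatment; 0% = median of DMSO wells and 100% = median of geldanamycin control wells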
Beta cell apopt = inhibitors of cytokine-induced beta cell apoptosis, primary screen, luminescence; protection from apoptosis, % (no concentration beside the values); actives 0.8% (n = 300,000); INS-1E cytokine-induced death, ATP luminescence, 48 h; percent of positive-control rescue, neutral wells zero; AID 435005, 2010;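 active means Every replicate reaches about 75%, or at least half do and their mean reaches it too, limit read from the data; inconclusive means At least half of replicates reach the limit but their mean does not; inactive means Under half of replicates reach the limit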;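 further: 0% = cytokine-treated negative control wells and 100% = positive control rescue; higher means more ATP so stronger rescue from cytokine killing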
PP1 counter = PP1-alpha phosphatase inhibitors, primary screen, counter-screen for PP5 inhibitor project, biochemical, fluorescence, OMFP substrate, single point; purified PP1alpha; inhibition, % at 6.7 µM; actives 0.9% (n = 320,000);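 active means inhibition above the mean inhibition of all tested compounds plus 3 SD, computed separately for each screening campaign, cut at about 15% in these data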
Target sequence (P62136 whole entry, looked up): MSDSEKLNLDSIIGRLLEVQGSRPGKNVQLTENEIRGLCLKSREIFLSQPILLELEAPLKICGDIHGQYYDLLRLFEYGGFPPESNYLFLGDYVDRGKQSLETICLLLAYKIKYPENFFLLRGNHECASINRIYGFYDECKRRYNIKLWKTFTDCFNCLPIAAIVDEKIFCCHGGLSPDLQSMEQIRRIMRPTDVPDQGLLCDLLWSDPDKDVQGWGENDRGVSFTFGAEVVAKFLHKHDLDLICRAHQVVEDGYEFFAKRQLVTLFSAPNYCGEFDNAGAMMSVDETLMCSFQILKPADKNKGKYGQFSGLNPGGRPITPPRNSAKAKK
Mdm2-MdmX inh = inhibitors of human Mdm2-MdmX association, primary screen, cell-based, luminescence, split luciferase, SaOS-2, uHTS; actives 3% (n = 330,000); Protein Mdm4 (Homo sapiens) + E3 ubiquitin-protein ligase Mdm2 (Homo sapiens), …; AID 485346, 2010; inhibition, % at 8 µM; SaOS-2 split-luciferase Mdm2/MdmX complementation;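 active means inhibition of at least 50% at 8 µM in the primary screen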
PP5 inh confirm = PP5 phosphatase inhibitors, confirmation, biochemical, fluorescence, human | inhibition, % at 6.7 µM | AID 2331, 2010 | Purified PP5, fluorogenic phosphatase substrate | actives 22% (n = 460) | shares compounds with PP5 primary; in the data active means inhibition above about 9.5%
PP1 inh counter = PP1 phosphatase inhibitors, counter-screen for PP5 inhibitor project, biochemical, fluorescence, triplicate; shares compounds with PP5 primary; PP1 enzyme, fluorescent phosphatase substrate; inhibition, % at 6.7 µM; actives 4% (n = 460); AID 2355, 2010; in the data active means inhibition above about 16%
An asterisk follows results filed as active; ? = inconclusive; / = not tested or not shown; ! = a repeat was not active. Shown are actives, neighbours in structure and some others; about 4.9% of the full set was active somewhere.

SMILES | PP5 primary | CSC inhib | Calb FLC | Beta cell apopt | PP1 counter | Mdm2-MdmX inh | PP5 inh confirm | PP1 inh counter
N/C(=N\O)c1ccc(N2CCN(c3ncccc3C(F)(F)F)CC2)nc1 | -1.8 | 18.8 | 15.2 | -0.4 | -0.5 | -37.9 | / | /
CCC(C)c1ccc2oc(-c3ccc(NC(=O)c4ncn[nH]4)cc3)nc2c1 (configuration not stated) | 1.0 | 61.6 | 64.7 | 9.4 | 14.7 | 9.7 | / | /
COC(=O)C1=C(CSc2nccn2C)NC(=O)NC1c1cc(C)ccc1C (configuration not stated) | 9.9* | -4.9 | 8.8 | -4.8 | -3.9 | -21.4 | -3.9 | -3.9
CN(CC(O)CN1CCOCC1)S(=O)(=O)O (configuration not stated) | 14.2*! | -6.0 | -6.1 | -10.4 | 0.8 | 8.0 | -6.8 | -4.9
NC(=O)c1ccc(C(F)(F)F)n(Cc2c(Cl)cccc2Cl)c1=O | 11.8* | 18.9 | 2.6 | -3.0 | -1.9 | 23.6 | 6.3 | 8.0
COC(=O)c1sc(N)c(C(=O)OC)c1COC(=O)c1c(C)noc1C | 10.1* | 66.5 | -12.4 | 19.0 | 2.5 | 44.9 | -3.3 | -3.6
COc1ccc(/C=N/NC(=O)c2ccn[nH]2)cc1COc1ccc([N+](=O)[O-])c(C)c1 | 1.0 | 11.9 | 7.0 | / | 2.5 | 24.3 | / | /
COc1ccc(O)c(/C=N/NC(=S)Nc2cccc(S(=O)(=O)N(C)C)c2)c1 | 12.2* | 96.9* | -3.7 | 64.5 | 2.4 | / | 0.1 | 0.3
COc1ccc(-c2cc(-c3c(O)c(OC)c4occc4c3OC)[nH]n2)cc1 | 11.2* | 28.0 | 101.6* | / | -2.9 | 36.8 | 1.3 | 1.7
Cc1ccc(/C(O)=C2/C(=O)C(=O)N(CCCn3ccnc3)C2c2ccccn2)cc1 (configuration not stated) | / | / | -6.1 | / | / | -6.1 | / | /
CCOC(CCn1ccc(O)c(Cc2ccc(Cl)cc2)c1=O)OCC | 1.6 | -15.5 | -4.8 | -2.8 | -0.4 | -11.8 | / | /
COc1cccc(C(=O)/C=C/c2ccc(N3CCCCC3)c([N+](=O)[O-])c2)c1 | 1.8 | 85.9* | 10.4 | -2.0 | -0.6 | 11.0 | / | /
Cc1ccc(S(=O)(=O)N2CCN(S(=O)(=O)c3c(C)n[nH]c3C)CC2)cc1C | 15.6* | -7.1 | / | -4.5 | 2.0 | 14.5 | 2.9 | 2.0
Cc1ccc(/C(O)=C2\C(=O)C(=O)N(C)C2c2ccc(Br)cc2)cc1 (configuration not stated) | 10.4* | -0.6 | 8.1 | -2.1 | 6.2 | 25.5 | -6.6 | -2.3
Cc1ccc(NC(=O)C2C3C=CC(O3)C2C(=O)O)cc1C (configuration not stated) | 22.6* | -6.9 | -2.7 | 3.2 | 1.6 | 2.2 | 4.3 | 22.7*
COc1ccccc1NC(=O)C1C2C=CC(O2)C1C(=O)O (configuration not stated) | 15.1* | -15.1 | -0.3 | -1.4 | 2.7 | 1.5 | 2.6 | 6.8
CC1(C)Cc2cccc(OCC(=O)Nc3cccnc3Cl)c2O1 | 16.3* | -0.3 | -2.9 | 1.6 | 0.5 | 5.7 | -3.0 | 2.9
O=C(NC1CCCCC1)C(c1ccc(O)cc1)N(C(=O)c1cnccn1)c1cccc(F)c1 (configuration not stated) | 2.9 | / | -5.0 | -3.5 | -5.8 | 7.1 | / | /
CC(=O)c1ccc(N2CCN(C(=O)CNS(=O)(=O)c3ccc4c(c3)OCCCO4)CC2)c(F)c1 | / | / | / | / | / | 16.5 | / | /
Cn1ccnc1Sc1cc(Cl)ccc1[N+](=O)[O-] | 0.2 | -4.8 | 5.8 | -7.9 | 0.0 | -34.9 | / | /
CCC1(c2ccc(F)cc2)NC(=O)N(CC(=O)N2CCN(C(=O)c3cccs3)CC2)C1=O (configuration not stated) | / | / | / | / | / | 10.3 | / | /
CCn1c(CNC(=O)c2ccccc2OC)nnc1SCC(=O)c1ccc(F)cc1 | 1.1 | -10.7 | 6.9 | -0.2 | -1.1 | -21.6 | / | /
O=C(N/N=C/c1cccs1)C1COc2ccccc2O1 (configuration not stated) | 2.6 | 25.0 | 1.9 | -6.5 | -3.5 | 5.4 | / | /
CCOc1ccc(NC(=O)COC(=O)CCCc2c[nH]c3ccccc23)cc1 | 9.8* | -10.2 | 7.9 | -5.6 | 2.8 | 15.1 | 0.9 | 2.5
Cc1cc(NC(=O)Nc2ccc(Cl)c(Cl)c2)no1 | 0.7 | 23.6 | -26.0 | -1.3 | 5.8 | 0.1 | / | /
SMILES | PP5 primary | CSC inhib | Calb FLC | Beta cell apopt | PP1 counter | Mdm2-MdmX inh | PP5 inh confirm | PP1 inh counter
CCN(c1ccccc1)S(=O)(=O)c1cccc(C(=O)Nc2ccc(C)cn2)c1 | 3.8 | -39.2 | 12.3 | -19.6 | 5.7 | 21.5 | / | /
C=C(C)CSC1=C(C#N)C(c2ccsc2)CC(=O)N1 (configuration not stated) | 10.7* | -2.0 | 19.6 | -1.9 | -1.4 | 11.7 | -5.4 | -4.1
Cc1nc(N2CCN(c3ccccn3)CC2)c2c(C)c(C(=O)N3CCN(c4ccc(F)cc4)CC3)sc2n1 | 2.2 | / | 1.1 | 6.2 | 2.3 | 37.7 | / | /
Nc1ccc(N=Nc2ccccc2O)c(N)c1 | 12.4* | 40.9 | -5.3 | -1.3 | -11.1 | -95.1 | 1.4 | -2.3
CCCC(=Nc1ccccc1OC)C1=C(O)CC(c2ccccc2)CC1=O (configuration not stated) | -1.0 | -3.3 | 4.4 | -0.6 | -3.8 | -10.6 | / | /
CCOc1ccc(N(CC(=O)Nc2c(C)cccc2C)S(=O)(=O)c2c(C)[nH]c(=O)[nH]c2=O)cc1 | 12.2* | -20.3 | 6.3 | -5.7 | -8.2 | -3.8 | -7.2 | -6.3
O=C(N/N=C/c1ccco1)c1cc2ccccc2o1 | 0.9 | -2.6 | / | 1.6 | -4.8 | 9.1 | / | /
O=C(COC(=O)c1ccc(Cl)c(S(=O)(=O)NCc2ccccc2)c1)NCC1CCCO1 (configuration not stated) | -0.7 | -12.4 | -0.8 | -0.9 | -1.4 | 10.2 | / | /
O=C(CCNC(=O)c1ccc([N+](=O)[O-])cc1)Nc1nccs1 | 1.1 | -11.6 | -0.2 | -0.5 | -2.9 | -4.5 | / | /
O=C(Oc1c(Cl)cc(Cl)c2cccnc12)N1CCOCC1 | 3.3 | -14.1 | 91.7* | -2.7 | -3.1 | -18.4 | / | /
Cc1ccccc1N1C(=O)c2ccccc2N2C(=O)c3ccccc3C12 (configuration not stated) | 0.4 | -0.1 | -3.0 | 2.2 | 0.6 | 17.0 | / | /
O=C(NCc1cccnc1)c1ccc(Cn2c(=S)[nH]c3ccc(Br)cc3c2=O)cc1 | 2.1 | 4.1 | -4.4 | 97.5* | 6.0 | 17.2 | / | /
CC1=NN(c2ccccc2)C(=O)/C1=C\C=C1/N(C)c2ccccc2C1(C)C | 10.2* | 46.4 | 32.7 | 21.1 | 9.2 | 26.4 | 8.8 | 6.7
COc1cccc(N(C(=O)CNC(=O)c2ccco2)C(C(=O)NC2CCCC2)c2ccco2)c1 (configuration not stated) | 1.7 | 8.8 | 9.1 | -1.8 | -4.2 | 5.2 | / | /
